6 molecules from PubChem BioAssay (EPA / NIEHS) can be followed below.

Where “and” joins values, the source holds several entries; their conditions need not be identical. Equal entries are not always repeated. Inconclusive results are not listed. Some compounds were tested as several samples or in several runs, with calls that do not always agree. Calls of active or inactive are those of the source. How the source made its calls, unless noted: active means hit-call score of the fitted dose curve at least 0.9, where 1 is the maximum; inactive means score below 0.9.

The term AC50 denotes the concentration at which the activity in the assay is half-maximal.

The target of assay [1] is Paired box protein Pax-6 (Homo sapiens) (UniProt P26367). The experiment in a line: ATG_Pax6_CIS: Attagene CIS-FACTORIAL HepG2 Assay for human Paired Box 6 (PAX6) (AID 2282956). Particulars: HepG2 CIS-FACTORIAL PAX6 reporter transcription, RNA readout; actives raise or lower the signal. In outline:
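Readout: reporter transcript fluorescence after RT-PCR and capillary electrophoresis. Cells: HepG2, transiently transfected with cis-regulated MRTUs. Exposure 24 h. Gain or loss of signal fitted bidirectionally relative to DMSO.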

Assay [2] in a line: ATG_PXRE_CIS: Attagene CIS-FACTORIAL HepG2 Assay for human Pregnane X Receptor Element (PXRE) (AID 2282957). Particulars: HepG2 Attagene CIS-FACTORIAL PXRE reporter, mRNA; actives raise or lower the signal. In outline:
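After a 24 h chemical incubation, total RNA from transfected HepG2 cells was reverse-transcribed and reporter cDNA amplified, FAM-labeled, HpaI-digested and sized by capillary electrophoresis. DMSO served as baseline for bidirectional curve fitting.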

Assay [3] can be described thus: ATG_PPRE_CIS: Attagene CIS-FACTORIAL HepG2 Assay for human Peroxisome Proliferator-activated Response Element (PPRE) (AID 2282958). Particulars: HepG2 PPRE cis-element reporter, Attagene transcription factor profiling; actives raise or lower the signal. In a few lines: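 Read-out: fluorescent reporter mRNA fragments resolved by capillary electrophoresis after RT-PCR. HepG2 cells carried transiently transfected PPRE-driven cis reporter constructs and were dosed for 24 h; gain or loss of signal fitted relative to DMSO.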

A short description of assay [4]: ATG_RORE_CIS: Attagene CIS-FACTORIAL HepG2 Assay for human RAR-related Orphan Receptor Element (RORE) (AID 2282959). Particulars: HepG2 Attagene cis-factorial RORE reporter, mRNA; actives raise or lower the signal. In outline:
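Readout: fluorescent reporter mRNA by RT-PCR plus capillary electrophoresis, 24 h after dosing transfected HepG2 cells. Endogenous transcription factor activity on a cis promoter element is measured. Gain or loss of signal fitted against DMSO.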

The nature of assay [5]: ATG_Sox_CIS: Attagene CIS-FACTORIAL HepG2 Assay for human SRY-box transcription factor (SOX) (AID 2282960). Particulars: HepG2 Attagene cis-factorial SOX reporter, mRNA; actives raise or lower the signal. In outline: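 Read-out: fluorescent RT-PCR products of SOX1-linked reporter transcripts resolved by capillary electrophoresis, fitted bidirectionally against DMSO. Transiently transfected HepG2 cells, 24 h after chemical exposure, endogenous transcription factor activity.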

For assay [6], the target named is Transcription factor Sp1 (Homo sapiens) (UniProt P08047). The experiment in a line: ATG_Sp1_CIS: Attagene CIS-FACTORIAL HepG2 Assay for human Specificity Protein 1 (Sp1) (AID 2282961). Particulars: HepG2 Sp1 cis-reporter transcription, actives raise or lower the signal. In outline:
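Read-out: fluorescence of 6-FAM-labeled, HpaI-digested RT-PCR products separated by capillary electrophoresis. HepG2 cells carried transfected cis-element reporter units and were exposed to chemicals for 24 h; gain or loss of signal fitted relative to DMSO.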

The nature of assay [7]: ATG_SREBP_CIS: Attagene CIS-FACTORIAL HepG2 Assay for human Sterol Regulatory Element Binding (SREBP) (AID 2282962). Particulars: HepG2 Attagene cis-factorial SREBP reporter, mRNA; actives raise or lower the signal. In outline: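 Readout: fluorescent reporter-transcript peaks resolved by capillary electrophoresis after RT-PCR. Cells were human HepG2 carrying transfected cis-promoter reporter constructs, dosed for 24 h. Gain or loss of signal was fitted against DMSO controls.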

In assay [8] the target is Signal transducer and activator of transcription 3 (Homo sapiens) (UniProt P40763). The experiment in a line: ATG_STAT3_CIS: Attagene CIS-FACTORIAL HepG2 Assay for human Signal Transducer and Activator of Transcription 3 (STAT3) (AID 2282963). Particulars: HepG2, Attagene cis-factorial STAT3 reporter transcription; actives raise or lower the signal. In outline:
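Cis-factorial format: endogenous transcription factors in HepG2 drive transfected reporter units. After 24 h treatment, reporter RNA was reverse-transcribed, amplified, FAM-labelled and HpaI-digested before CE analysis; activity scored in both directions against DMSO.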

Assay [9] in a line: ATG_TA_CIS: Attagene CIS-FACTORIAL HepG2 Assay for human TA Basal Promoter (AID 2282964). Particulars: HepG2 Attagene CIS-factorial TA basal promoter reporter; actives raise or lower the signal. In outline:
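Steps: transfect HepG2 with MRTUs; dose 24 h; isolate RNA, DNase-treat, reverse-transcribe; PCR and FAM-label reporter cDNA; digest with HpaI 2h at 37 C; run capillary electrophoresis. Activity fitted both directions against DMSO.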

Assay [10] is described as follows: ATG_TCF_b_cat_CIS: Attagene CIS-FACTORIAL HepG2 Assay for human T-Cell-Factor with beta-catenin (TCF/b-cat) (AID 2282965). Particulars: HepG2 TCF/beta-catenin cis-reporter transcription, actives raise or lower the signal. In outline:
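Measured: reporter mRNA in HepG2 transiently transfected with cis-promoter reporter units, 24 h after chemical addition. Fitting was bidirectional, DMSO as negative control.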

A short description of assay [11]: ATG_TAL_CIS: Attagene CIS-FACTORIAL HepG2 Assay for human TAL Basal Promoter (AID 2282966).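 Further: background control endpoint measuring basal TAL promoter reporter mRNA not a specific factor.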 Particulars: HepG2 Attagene cis-factorial TAL promoter reporter; actives raise or lower the signal. In a few lines: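 Basal-promoter background-control endpoint from a multiplexed HepG2 reporter panel. Cells were exposed 24 h, then reporter mRNA was read by RT-PCR/CE fluorescence and fitted in both directions relative to DMSO.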

Assay [12] is described as follows: ATG_TGFb_CIS: Attagene CIS-FACTORIAL HepG2 Assay for human Transforming Growth Factor (TGF) (AID 2282967). Particulars: HepG2 Attagene CIS TGFb reporter, mRNA transcription; actives raise or lower the signal. In outline:
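Cells were dosed for 24 hours, after which total RNA was reverse-transcribed and reporter sequences amplified, labeled and sized by capillary electrophoresis. Activity was fitted in both directions against DMSO.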

Assay [13] in a line: ATG_VDRE_CIS: Attagene CIS-FACTORIAL HepG2 Assay for human Vitamin D Receptor Element (VDRE) (AID 2282968). Particulars: HepG2 VDRE cis-reporter transcription, actives raise or lower the signal. In a few lines: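 Measures endogenous factor activity through cis-element-driven reporter transcripts in transiently transfected HepG2. Cells are treated 24 h; reporter mRNA is quantified by RT-PCR and capillary electrophoresis; fitting is bidirectional.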

Assay [14] deals with Estrogen receptor (Homo sapiens) (UniProt P03372). The experiment in a line: ATG_ERa_TRANS: Attagene TRANS-FACTORIAL HepG2 Assay for human Estrogen Receptor alpha (ERa) (AID 2282970; active means hit-call score of the fitted dose curve at least 0.9, where 1 is the maximum). Particulars: HepG2 Attagene TRANS ERa GAL4 reporter, mRNA. In outline: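 Gal4-fusion ERa transactivation, measured as reporter transcript level in transiently transfected HepG2 cells. Exposure 24 h; RT-PCR plus capillary electrophoresis with fluorescence detection.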
Chain of Estrogen receptor (Homo sapiens) (P03372 whole entry, looked up, the tested form may be a part): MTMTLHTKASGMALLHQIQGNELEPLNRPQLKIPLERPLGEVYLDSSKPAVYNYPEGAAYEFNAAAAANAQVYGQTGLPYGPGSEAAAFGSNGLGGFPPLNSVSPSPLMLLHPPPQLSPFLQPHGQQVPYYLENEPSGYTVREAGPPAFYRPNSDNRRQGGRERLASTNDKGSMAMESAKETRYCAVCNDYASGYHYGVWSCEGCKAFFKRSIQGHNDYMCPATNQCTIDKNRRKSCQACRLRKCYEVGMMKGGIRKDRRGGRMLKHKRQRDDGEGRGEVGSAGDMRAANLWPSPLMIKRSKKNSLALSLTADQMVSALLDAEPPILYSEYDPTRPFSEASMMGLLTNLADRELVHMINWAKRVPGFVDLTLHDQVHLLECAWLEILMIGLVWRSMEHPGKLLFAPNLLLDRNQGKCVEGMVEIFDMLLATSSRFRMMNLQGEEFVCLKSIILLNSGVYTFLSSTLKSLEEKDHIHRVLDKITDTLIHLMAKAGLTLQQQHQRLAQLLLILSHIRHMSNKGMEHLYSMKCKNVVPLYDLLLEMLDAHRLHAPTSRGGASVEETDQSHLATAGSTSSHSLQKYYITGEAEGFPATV

In assay [15] the target is Steroid hormone receptor ERR1 (Homo sapiens) (UniProt P11474). The experiment in a line: ATG_ERRa_TRANS: Attagene TRANS-FACTORIAL HepG2 Assay for human Estrogen-Related Receptor alpha (ERRa) (AID 2282971; active means hit-call score of the fitted dose curve at least 0.9, where 1 is the maximum). Particulars: HepG2 Attagene TRANS reporter, ERRa transactivation. In outline:
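HepG2 cells transiently transfected with GAL4-UAS reporter units and chimeric NR-Gal4 constructs; after 24 hour compound incubation, reporter mRNA quantified by RT-PCR, fluorescent labelling and capillary electrophoresis, gain of signal versus DMSO.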

Assay [16] concerns the target X-box-binding protein 1 (Homo sapiens) (UniProt P17861). Kind of assay: ATG_Xbp1_CIS: Attagene CIS-FACTORIAL HepG2 Assay for human X-box Binding Protein 1 (XBP1) (AID 2282972). Particulars: HepG2 XBP1 cis-element reporter, Attagene multiplex; actives raise or lower the signal. In outline: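 Read-out: fluorescent reporter mRNA fragments resolved by capillary electrophoresis after RT-PCR. Human HepG2 liver cells carried transfected cis-promoter reporter units and were exposed to chemicals for 24 hours. Gain or loss of signal fitted relative to DMSO baseline.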

Assay [17] in a line: ATG_M_19_TRANS: Attagene TRANS-FACTORIAL HepG2 Assay for M19 Transcription Factor (Internal Marker) (AID 2282974; active means hit-call score of the fitted dose curve at least 0.9, where 1 is the maximum). Particulars: HepG2 Attagene TRANS-FACTORIAL M19 internal marker reporter. In outline: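 24 h chemical exposure of transiently transfected HepG2 (MRTU library). RNA → oligo(dT) RT → PCR → 6-FAM labelling → HpaI cut → CE fluorescence. Positive-direction fit vs DMSO baseline; background internal-marker readout.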

A short description of assay [18]: ATG_GAL4_TRANS: Attagene TRANS-FACTORIAL HepG2 Assay for GAL4 (Internal Marker) (AID 2282976; active means hit-call score of the fitted dose curve at least 0.9, where 1 is the maximum). Particulars: HepG2 Attagene TRANS GAL4 internal marker reporter. In a few lines: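 Background-control readout: GAL4-UAS reporter transcript in transiently transfected HepG2 cells after 24 h compound exposure. Measured by RT-PCR, 6-FAM primer extension, HpaI digest and capillary electrophoresis; gain-of-signal fit versus DMSO.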

In assay [19] the target is Estrogen-related receptor gamma (Homo sapiens) (UniProt P62508). The experiment in a line: ATG_ERRg_TRANS: Attagene TRANS-FACTORIAL HepG2 Assay for human Estrogen-Related Receptor gamma (ERRg) (AID 2282977; active means hit-call score of the fitted dose curve at least 0.9, where 1 is the maximum;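 further: hits increase reporter signal over DMSO so potencies reflect activators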). Particulars: HepG2 Attagene TRANS reporter, ERRg transactivation. In a few lines:
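Readout: fluorescent reporter-mRNA fragments resolved by capillary electrophoresis after RT-PCR and HpaI cut. Cells: transiently transfected HepG2 carrying GAL4-UAS reporters driven by exogenous NR-Gal4 chimeras, dosed 24 h. Activity fitted upward relative to DMSO baseline.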

Assay [20] has as its target Nuclear receptor subfamily 1 group I member 3 (Homo sapiens) (UniProt Q14994). The experiment in a line: ATG_CAR_TRANS: Attagene TRANS-FACTORIAL HepG2 Assay for human Constitutive Androstane Receptor (CAR) (AID 2282969; active means hit-call score of the fitted dose curve at least 0.9, where 1 is the maximum;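 further: activators raise reporter mRNA above DMSO so AC50 marks induction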). Particulars: HepG2 Attagene TRANS-FACTORIAL CAR reporter. In a few lines:
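Signal is reporter mRNA induction relative to DMSO, measured 24 h after dosing by RT-PCR with fluorescent primer extension and capillary electrophoresis. Human HepG2 liver cells carried transiently transfected chimeric NR-Gal4/GAL4-UAS reporter constructs.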

Chain of Paired box protein Pax-6 (Homo sapiens) (P26367 whole entry, looked up): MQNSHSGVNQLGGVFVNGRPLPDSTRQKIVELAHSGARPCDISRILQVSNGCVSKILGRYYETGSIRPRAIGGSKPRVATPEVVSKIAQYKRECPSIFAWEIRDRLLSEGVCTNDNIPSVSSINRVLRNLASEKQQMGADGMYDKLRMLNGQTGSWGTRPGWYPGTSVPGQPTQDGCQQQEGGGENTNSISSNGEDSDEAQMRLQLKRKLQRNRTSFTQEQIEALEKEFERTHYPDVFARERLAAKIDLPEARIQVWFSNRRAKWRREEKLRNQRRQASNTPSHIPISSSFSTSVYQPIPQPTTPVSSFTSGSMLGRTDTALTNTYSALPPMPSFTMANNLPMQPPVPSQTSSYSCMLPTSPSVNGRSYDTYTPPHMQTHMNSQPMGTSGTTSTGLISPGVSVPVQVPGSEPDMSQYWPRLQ
Chain of X-box-binding protein 1 (Homo sapiens) (P17861 whole entry, looked up, the tested form may be a part): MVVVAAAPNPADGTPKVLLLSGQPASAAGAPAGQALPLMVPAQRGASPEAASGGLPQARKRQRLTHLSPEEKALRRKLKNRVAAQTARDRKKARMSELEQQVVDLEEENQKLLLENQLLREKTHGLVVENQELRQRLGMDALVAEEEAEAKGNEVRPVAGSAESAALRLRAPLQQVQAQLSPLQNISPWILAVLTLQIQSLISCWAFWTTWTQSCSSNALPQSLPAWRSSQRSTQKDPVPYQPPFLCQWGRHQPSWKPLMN
Chain of Steroid hormone receptor ERR1 (Homo sapiens) (P11474 whole entry, looked up, the tested form may be a part): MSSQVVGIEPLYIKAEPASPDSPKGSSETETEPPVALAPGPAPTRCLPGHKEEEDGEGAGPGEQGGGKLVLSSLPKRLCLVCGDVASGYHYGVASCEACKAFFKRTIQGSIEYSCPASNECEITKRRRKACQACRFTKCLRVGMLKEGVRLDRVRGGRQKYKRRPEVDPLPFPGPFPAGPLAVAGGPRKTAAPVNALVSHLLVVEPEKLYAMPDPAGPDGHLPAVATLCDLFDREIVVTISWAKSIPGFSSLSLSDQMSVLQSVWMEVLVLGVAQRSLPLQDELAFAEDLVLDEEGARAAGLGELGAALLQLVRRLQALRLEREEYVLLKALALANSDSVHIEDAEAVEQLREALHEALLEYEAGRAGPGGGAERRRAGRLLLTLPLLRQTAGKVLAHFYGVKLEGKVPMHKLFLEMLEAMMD
Chain of Signal transducer and activator of transcription 3 (Homo sapiens) (P40763 whole entry, looked up): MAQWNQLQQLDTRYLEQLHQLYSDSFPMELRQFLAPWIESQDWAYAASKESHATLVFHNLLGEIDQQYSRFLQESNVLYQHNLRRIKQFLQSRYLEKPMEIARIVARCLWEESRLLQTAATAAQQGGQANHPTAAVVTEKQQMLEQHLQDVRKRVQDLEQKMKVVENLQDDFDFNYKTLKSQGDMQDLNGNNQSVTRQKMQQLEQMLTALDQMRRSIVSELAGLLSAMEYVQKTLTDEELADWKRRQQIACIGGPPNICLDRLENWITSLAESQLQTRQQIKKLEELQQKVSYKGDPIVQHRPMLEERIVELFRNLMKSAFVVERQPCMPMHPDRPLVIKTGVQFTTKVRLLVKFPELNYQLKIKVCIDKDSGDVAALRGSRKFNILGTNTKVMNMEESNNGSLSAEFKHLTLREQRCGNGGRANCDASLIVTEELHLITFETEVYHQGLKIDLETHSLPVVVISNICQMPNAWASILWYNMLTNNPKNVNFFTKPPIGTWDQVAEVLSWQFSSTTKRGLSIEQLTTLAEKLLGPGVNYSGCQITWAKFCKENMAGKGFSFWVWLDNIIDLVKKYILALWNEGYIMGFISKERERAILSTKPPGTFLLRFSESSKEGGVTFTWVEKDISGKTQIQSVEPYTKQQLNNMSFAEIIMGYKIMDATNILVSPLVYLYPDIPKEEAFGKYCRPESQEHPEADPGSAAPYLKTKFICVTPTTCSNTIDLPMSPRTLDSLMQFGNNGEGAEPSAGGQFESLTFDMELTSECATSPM
Chain of Transcription factor Sp1 (Homo sapiens) (P08047 whole entry, looked up): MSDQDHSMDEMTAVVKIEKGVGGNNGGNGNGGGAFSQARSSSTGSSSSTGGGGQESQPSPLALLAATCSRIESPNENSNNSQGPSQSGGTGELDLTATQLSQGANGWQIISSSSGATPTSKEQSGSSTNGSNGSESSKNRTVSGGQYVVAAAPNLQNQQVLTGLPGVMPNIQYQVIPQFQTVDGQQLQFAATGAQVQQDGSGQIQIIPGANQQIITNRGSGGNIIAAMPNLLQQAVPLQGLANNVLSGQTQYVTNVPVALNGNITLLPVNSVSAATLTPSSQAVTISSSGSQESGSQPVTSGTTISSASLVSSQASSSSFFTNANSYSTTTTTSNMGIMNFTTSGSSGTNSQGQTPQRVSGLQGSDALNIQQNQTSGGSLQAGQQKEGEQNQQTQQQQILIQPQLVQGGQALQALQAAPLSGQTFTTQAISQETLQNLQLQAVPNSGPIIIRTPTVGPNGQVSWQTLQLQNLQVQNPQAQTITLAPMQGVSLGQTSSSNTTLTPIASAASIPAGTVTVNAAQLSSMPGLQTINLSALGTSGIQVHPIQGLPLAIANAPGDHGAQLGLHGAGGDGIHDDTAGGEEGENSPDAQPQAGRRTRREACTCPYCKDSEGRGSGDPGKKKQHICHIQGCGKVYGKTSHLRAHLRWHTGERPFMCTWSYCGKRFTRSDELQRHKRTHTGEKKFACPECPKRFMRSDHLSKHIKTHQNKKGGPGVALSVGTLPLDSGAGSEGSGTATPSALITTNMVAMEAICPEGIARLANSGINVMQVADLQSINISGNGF
Chain of Estrogen-related receptor gamma (Homo sapiens) (P62508 whole entry, looked up, the tested form may be a part): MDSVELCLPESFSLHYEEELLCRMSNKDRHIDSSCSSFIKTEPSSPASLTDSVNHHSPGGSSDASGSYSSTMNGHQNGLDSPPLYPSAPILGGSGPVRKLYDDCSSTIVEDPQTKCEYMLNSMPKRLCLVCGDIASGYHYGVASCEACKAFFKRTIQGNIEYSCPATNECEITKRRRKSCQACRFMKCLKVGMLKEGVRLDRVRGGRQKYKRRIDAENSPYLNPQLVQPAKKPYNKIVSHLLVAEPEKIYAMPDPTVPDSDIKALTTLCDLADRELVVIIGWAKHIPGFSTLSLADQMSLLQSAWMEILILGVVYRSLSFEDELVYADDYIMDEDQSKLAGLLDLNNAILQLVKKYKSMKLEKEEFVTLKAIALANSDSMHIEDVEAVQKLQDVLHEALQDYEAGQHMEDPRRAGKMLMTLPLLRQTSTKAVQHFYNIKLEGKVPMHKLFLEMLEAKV
Chain of Nuclear receptor subfamily 1 group I member 3 (Homo sapiens) (Q14994 whole entry, looked up, the tested form may be a part): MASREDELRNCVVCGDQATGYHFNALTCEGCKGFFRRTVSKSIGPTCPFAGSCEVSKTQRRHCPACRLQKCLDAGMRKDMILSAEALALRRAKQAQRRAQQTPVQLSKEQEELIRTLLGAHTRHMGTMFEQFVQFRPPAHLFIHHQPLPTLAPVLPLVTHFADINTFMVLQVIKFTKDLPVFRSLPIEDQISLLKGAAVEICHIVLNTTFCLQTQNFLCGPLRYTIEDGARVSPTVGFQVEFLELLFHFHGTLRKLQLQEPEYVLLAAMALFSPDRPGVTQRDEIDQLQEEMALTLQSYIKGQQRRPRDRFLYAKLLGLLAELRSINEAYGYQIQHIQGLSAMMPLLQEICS

With `OC12N=C(c3ccccc3)SC1Cc1cc(Cl)ccc12` (stereo not given), the molecule was classed as inactive in assay [1], in [4], in assay [5], in assay [6], in [7] and in [8]. Also, the molecule was classed as inactive in assay [9], in assay [10], in assay [11], in assay [12], in assay [13] and in [15]. The molecule was called inactive in assay [16], in [17], in [18] and in [19]. Further, the AC50 in assay [2] is 4.27 µM (active); in assay [3], 0.0507 µM (active); in assay [14], 3.97 µM (active).

`CCCCCCCCOc1ccc(C(=O)c2ccccc2)c(O)c1`: the result in assay [1], in [2], in assay [3], in assay [4], in assay [5] and in assay [6] was inactive. Besides, the call in [7], in assay [8], in [9], in [10], in assay [11] and in assay [12] was inactive. Also, the outcome in assay [13], in assay [20], in [14], in assay [15], in assay [16] and in [17] was inactive. The call in assay [19] was inactive.

Consider `CCCCCCCCN(C)CCCCCCCC`, for which the result in [1], in [3], in assay [4], in [5], in [6] and in [7] was inactive. Moreover, the call in [8], in assay [9], in assay [10], in assay [11], in assay [12] and in assay [13] was inactive. The call in [20], in assay [16], in assay [17], in assay [18] and in [19] was inactive. Also, the results for the AC50 in [2] and in [14] were 26.5 µM (active) and 30.4 µM (active), respectively.

With `c1ccc2ccccc2c1`, the outcome in assay [1], in assay [2], in [3], in [4], in assay [5] and in [6] was inactive. Moreover, the outcome in assay [7], in assay [8], in assay [9], in assay [10], in assay [11] and in assay [12] was inactive. In addition, the outcome in [13], in [14], in [15], in assay [16] and in assay [19] was inactive. Besides, the half-maximal activity concentration (AC50) in [14] was 59 µM (active).

For the molecule `CO[C@H]1/C=C/O[C@@]2(C)Oc3c(C)c(O)c4c(O)c(c(/C=N/N5CCN(C)CC5)c(O)c4c3C2=O)NC(=O)/C(C)=C\C=C\[C@H](C)[C@H](O)[C@@H](C)[C@@H](O)[C@@H](C)[C@H](OC(C)=O)[C@@H]1C`, the call in assay [1], in assay [3], in [4], in assay [5], in [6] and in [7] was inactive. The outcome in assay [8], in assay [9], in [10], in assay [11], in [12] and in assay [13] was inactive. For the same molecule, the molecule was called inactive in assay [15], in [16], in [17] and in assay [18]. Moreover, the AC50 in assay [2] was 461 nM (active) and 369 nM (active); in assay [13], 1.38 µM (active).

As to `CCN(CC)C(=O)c1cc(S(=O)(=O)Cc2ccccc2)c(N2CCC(c3ccccc3)CC2)cc1N(CC)CCN(C)C`, the molecule was classed as inactive in assay [1], in [3], in assay [4], in [5], in assay [6] and in assay [8]. Moreover, the call in assay [9], in assay [10], in assay [11], in [12], in assay [13] and in [20] was inactive. In addition, the result in [14], in assay [16] and in [19] was inactive. Besides, the AC50 is 0.126 µM (active) in assay [2] and 0.926 µM (active) in assay [7].
